Source: PubChem BioAssay
HEK293 tox = kills HEK 293 cells. HEK 293 viability, ATP luminescence (CellTiter-Glo), 48-72 h. Potency, µM (titrated, usually from 115 µM), usual class: inhibitors. hit rate 6.6% among 94,000; note: nearly all actives have a fitted effect of over 60% in size
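HEK 293 cells at 250 cells/well were exposed to compounds by pintool transfer for 48 or 72 hr at 37 degree Celsius, 5% CO2. Viability was read as ATP-coupled luminescence with CellTiter-Glo after 10 min at room temperature.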
GPT2 inh = blocks human glutamate pyruvate transaminase 2 | Q8TD30 | Recombinant GPT2, coupled pyruvate oxidase/HRP Amplex Red fluorescence | Potency, µM (highest dose often 57.7 µM), actives largely listed as inhibitors | hit rate 0.25% among 100,000 | AID 1671188; note: nearly all actives have a fitted effect of over 60% in size
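Recombinant GPT2 (10ng/uL) with 250uM a-KG and 2mM L-alanine, 30 min at room temperature, in HEPES pH 7.5 buffer. Pyruvate detected by pyruvate oxidase/HRP/Amplex Red fluorescence after 30 min in the dark; AOA (50uM) as positive control.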
FLuc inh = inhibitors of firefly (Photinus pyralis) luciferase | Potency, µM (highest dose often 115 µM), actives largely listed as inhibitors | purified P. pyralis luciferase, luminescence, biochemical | hit rate 2.5% among 76,000; note: nearly all actives have a fitted effect of over 65% in size
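Purified 10nM P. pyralis luciferase with 10uM D-luciferin and 10uM ATP in 50mM Tris acetate pH 7.5, 10mM Mg acetate, 0.01% Tween-20, 0.05% BSA. qHTS titration; luminescence read by CCD imager.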
NPR1 antag = blocks ANP-stimulated signaling of human Npr1 receptor; P16066; HEK293 hNpr1 GloSensor cGMP, ANP-stimulated luminescence; hit rate 1.6% among 76,000; Potency, µM (series often up to 46.3 µM), usual class: inhibitors; calls by dose curve; note: nearly all actives have a fitted effect of over 60% in size
Target sequence (P16066 whole entry, looked up): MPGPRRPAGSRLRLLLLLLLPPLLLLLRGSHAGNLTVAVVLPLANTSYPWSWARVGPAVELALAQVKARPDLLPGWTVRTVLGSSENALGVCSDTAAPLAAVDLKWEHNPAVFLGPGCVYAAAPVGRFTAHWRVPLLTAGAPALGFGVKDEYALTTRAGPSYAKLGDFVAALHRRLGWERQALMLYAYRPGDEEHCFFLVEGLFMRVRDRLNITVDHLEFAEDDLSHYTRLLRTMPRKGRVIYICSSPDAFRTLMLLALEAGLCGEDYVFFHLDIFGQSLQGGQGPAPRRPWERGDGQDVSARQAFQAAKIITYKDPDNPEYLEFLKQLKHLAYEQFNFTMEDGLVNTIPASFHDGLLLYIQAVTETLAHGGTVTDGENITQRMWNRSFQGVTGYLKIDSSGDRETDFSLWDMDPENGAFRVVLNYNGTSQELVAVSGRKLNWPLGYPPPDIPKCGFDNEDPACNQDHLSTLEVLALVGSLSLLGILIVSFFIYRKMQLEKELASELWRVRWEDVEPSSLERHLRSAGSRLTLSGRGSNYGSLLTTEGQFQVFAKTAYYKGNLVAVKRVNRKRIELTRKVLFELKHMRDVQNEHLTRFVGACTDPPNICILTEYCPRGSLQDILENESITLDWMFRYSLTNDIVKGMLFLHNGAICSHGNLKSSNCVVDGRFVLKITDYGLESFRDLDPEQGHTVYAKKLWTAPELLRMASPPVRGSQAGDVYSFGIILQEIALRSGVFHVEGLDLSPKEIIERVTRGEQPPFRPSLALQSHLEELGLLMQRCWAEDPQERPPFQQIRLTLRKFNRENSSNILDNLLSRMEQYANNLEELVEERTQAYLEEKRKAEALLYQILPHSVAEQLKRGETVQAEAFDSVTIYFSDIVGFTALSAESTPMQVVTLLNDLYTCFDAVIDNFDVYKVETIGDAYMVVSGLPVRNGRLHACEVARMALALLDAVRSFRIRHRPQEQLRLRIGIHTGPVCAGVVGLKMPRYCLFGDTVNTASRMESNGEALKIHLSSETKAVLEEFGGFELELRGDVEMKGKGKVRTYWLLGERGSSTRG
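Compound pre-incubated 30 min at room temperature on GloSensor-loaded HEK293 cells stably carrying hNpr1 and the pGS-40F cGMP biosensor. Stimulation uses hNppA at 0.1 nM final; luminescence is taken at baseline and 20 min post-agonist.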
NIH3T3 tox = kills NIH 3T3 cells. NIH 3T3 viability, CellTiter-Glo ATP luminescence, 48-72 h. Potency, µM (series often up to 96.7 µM), most hits filed as inhibitors. hit rate 4.3% among 94,000; note: nearly all actives have a fitted effect of over 55% in size
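Mouse fibroblast NIH 3T3 cells, 400 per well, received compound via pintool and were incubated for 48 or 72 hr prior to CellTiter-Glo ATP luminescence measurement.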
Hits are given with their value; . = inactive; ? = inconclusive; / = not tested or not shown; ! = not active in a repeat. Sampled rows, rich in hits. Any-hit rate of the full collection: about 10%. Unless noted, calls come from the whole dose curve; as a rule, active = well fitted curve in the direction sought with a large enough effect; inconclusive = small, poorly fitted or top-dose-only effect, or another doubt; inactive = no such curve, though single readings can be large; an effect the other way counts as inactive or inconclusive.

SMILES	HEK293 tox	GPT2 inh	FLuc inh	NPR1 antag	NIH3T3 tox
CCCN(C)c1nccnc1OC1CCN(C(=O)C(CC)CC)C1 (centres undefined)	?	.	31.6µM	.	?
Cc1ccc(-c2cc(C(=O)NCc3ccccc3F)c3cnn(C)c3n2)cc1	.	.	/	/	.
CN(c1cc(=O)c2ccnc(-c3cncnc3)c2o1)C1CCOCC1	.	.	.	.	79.4µM
COc1ccc(-c2cccc(C(=O)N3CCOCC3)c2)nn1	.	/	/	/	.
O=C1NC2(CCCN(C(=O)c3ccc4c(c3)OCO4)C2)COc2ccccc21 (centres undefined)	40µM	.	.	.	?
Cc1c(CN2CCCC(c3ccc(C(=O)O)cc3)C2)cnn1C (centres undefined)	.	?	.	.	.
CC1=C[C@@H](CNS(C)(=O)=O)[C@H](C(C)C)C[C@H]1Cc1nc2ccc(Cl)cc2[nH]1	100µM	.	.	?	?
O=C(NC1CCN(c2cnn(CC3CC3)c(=O)c2)CC1)c1ccc2c(c1)OCO2	.	.	.	.	.
Cc1ccc(Cl)cc1N1CCN(C(=O)CN2CC3CC(C2)[C@H]2CCCC(=O)N2C3)CC1 (some centres undefined)	?	.	.	.	.
Cc1nn(-c2ccc(C(C)C)cc2)c(C)c1[C@@H]1C=C[C@@H](NC(=O)NC2CCCCC2)C1	?	.	7.9µM	?	?
Cc1nnc2ccc(N3CCN(C(=O)Cc4ccccn4)CC3)nn12	.	/	/	/	.
COc1ccccc1C(=O)NC[C@@H]1C=C(C)[C@H](CC(=O)N2CCCC2)C[C@H]1C(C)C	?	.	.	.	?
COc1ccc(NC(=O)c2cc(-c3ccccc3C(F)(F)F)nc3c2cnn3C)cc1OC	32µM	/	/	/	?
O[C@@H]1C[C@@H](c2nc(-c3ccc(F)cc3)no2)N(Cc2ccncc2)C1	71µM	.	63µM	?	?
Oc1ccccc1-c1cnc2n[nH]c(-c3ccc4c(c3)OCO4)c2n1	?	.	?	.	?
CC(C)(CC1Cc2ccccc2C1)NC(=O)C1CC2(CCNCC2)CN1 (centres undefined)	25µM	.	.	.	32µM
CS(=O)(=O)Nc1ccc(C2(C(=O)NCc3ccccc3Cl)CCCCC2)cc1	?	.	.	.	35µM
O=C(Nc1ccc(F)c(F)c1)N1CCc2c(c3ccccc3n2CC2CC2)C1	12.6µM	.	.	.	?
Cc1ccc(Nc2ccnc(N3CCN(C(=O)c4ccccc4Cl)CC3)n2)cc1	39.8µM	.	/	/	?
CC(C)(C)C(=O)N1CCCC(C(=O)N2CCC(N3Cc4cccn4C3=O)CC2)C1 (centres undefined)	.	.	/	/	.
CC1=C[C@@H](CNC(=O)C2CCCCC2)[C@H](C(C)C)C[C@H]1Cc1nc2ccccc2n1C	31.6µM	?	.	?	31.6µM
Cn1c(CO[C@H]2CN(Cc3ccc4c(c3)OCCO4)C[C@H]2F)nc2ccccc21	?	.	.	.	89µM
Cn1nccc1-c1cccc(CCOc2cnc3c(ccn3CC(=O)O)c2)c1	.	.	.	.	44.7µM
O=C(c1ccccc1Cl)N1CCC(C(=O)N2CCC(N3Cc4ccccc4C3=O)CC2)CC1	?	.	/	/	.
O=C(NCc1ccc(C(F)(F)F)cc1)C1CCN(Cc2ccccc2-c2cccnc2)CC1	?	.	/	/	?
SMILES	HEK293 tox	GPT2 inh	FLuc inh	NPR1 antag	NIH3T3 tox
COc1ccc(-c2cc(-c3cnc4[nH]ccc4c3)cn3cncc23)cc1	?	.	?	.	79µM
CN1CCCCCCN(S(=O)(=O)c2ccc3c(c2)CCC3)[C@H]2CCC[C@H]2C1=O	?	.	.	.	?
CCC(NC(=O)c1ccc2nc(-c3ccc(F)cc3)cn2c1)c1cccnc1 (centres undefined)	?	?	16µM	.	?
C[C@@H](N)C(=O)N1CCC(C(=O)Nc2cccc(-c3cccc(Cl)c3)c2)CC1	40µM	.	.	.	28µM
COc1ccc(S(=O)(=O)NC[C@@H]2C=C(C)[C@H](CC(=O)N3CCN(c4ccccn4)CC3)C[C@H]2C(C)C)cc1	?	.	.	.	8.91µM
Cn1ncc2c(C(=O)N3CCOCC3)cc(-c3ccc(Cl)cc3)nc21	.	.	/	/	.
O=C1CCC2(C(=O)N3CCOCC3)CCCC=C2N1c1ccccc1 (centres undefined)	.	.	/	/	.
CCOc1ccccc1C(=O)N1[C@@H](c2ccco2)[C@@H](C(=O)O)C[C@]12CCCCN(CCOC)C2=O	.	/	/	/	?
O=C(Nc1cccc(F)c1)c1cnc2c(c1)N([S+](=O)([O-])c1cccnc1)CCC2	?	.	.	.	.
CN(C)Cc1cccc(-c2cc3c(ccn3Cc3ccncc3)c(N3CCOCC3)n2)c1	89.1µM	.	.	.	39.8µM
CNc1nccc(N2CCC(CC(=O)N3CCN(C(C)=O)CC3)CC2)n1	?	.	.	.	.
CCN(C(=O)c1cc(-c2ccccc2C(F)(F)F)nc2c1cnn2C)c1ccccc1	25µM	/	/	/	?
COc1ccc(Nc2cnc3ccc(-c4cccc(CO)c4)nn23)cn1	?	?	.	.	?
COCCNC(=O)[C@H]1C[C@H](Oc2ccccc2)CN1C(=O)NCc1ccc(C)cc1	.	.	.	.	.
CC(C)NC(=O)c1ccc(-c2nnc3ccc(NC(=O)C4CCC4)cn23)cc1	?	.	.	.	.
O=C(NCCc1ccccc1F)c1ccc2nnc(-c3cccc(C(F)(F)F)c3)n2c1	?	.	/	/	35µM
COc1ccccc1C(=O)NC[C@H]1Cn2c(-c3ccc(Cl)cc3)cnc2CO1	13µM	.	.	?	10µM
CN1CCN(CCCNc2nccc(-c3ccccn3)n2)CC1	.	.	.	.	.
COc1ccc(-c2noc(Nc3cc(OC)c(OC)c(OC)c3)n2)cc1OC	22.4µM	.	.	.	?
CCN(CC)CCNC(=O)C1CCCN(S(=O)(=O)c2ccccc2)CCC(=O)NCC1 (centres undefined)	.	?	.	.	.
CN(Cc1cccnc1)C1CCc2ccccc21 (centres undefined)	?	.	.	.	?
Cc1nn2c(c1-c1ccccc1OCc1ccccc1)N(Cc1ccccc1)CCC2	?	.	.	.	?
COc1cc(S(C)(=O)=O)ccc1Nc1nc2ccc(-c3ccc(NC(=O)[C@H](C)c4ccc(F)cc4)cc3)cn2n1	/	.	/	/	/
COc1cccc(C(=O)N2CCC(N3C[C@H](O)C[C@H]3C(=O)Nc3cccc(C)c3)CC2)c1	.	.	.	.	.
Cc1c(Cl)cccc1NC(=O)c1cnc(-c2ccccc2)nc1-c1ccncc1	?	.	.	?	35µM
O=C(NCC(=O)N1CCC(c2ccccc2)CC1)c1cccc(-c2ccc(C(F)(F)F)cc2)c1	10µM	.	/	/	?
CC(C)(O)C1CC=C(C(=O)OCC2OC(Oc3c(O)cc(C(=O)O)cc3O)C(O)C(O)C2O)CC1 (centres undefined)	/	.	/	/	/
